Most compounds without a hit are left out; they make up all but 12% or so of the library.
JMJD2A Tudor: inhibitors of human JMJD2A Tudor domain | O75164 | AlphaScreen JMJD2A-Tudor / H3K4me3 peptide binding | Potency, µM (series often up to 114 µM), for the others: top-dose activity change, negative = inhibition, usual class: inhibitors | 4.4% of 390,000 active; also: % is scaled to controls: 0 for no effect and ±100 for the full control effect; nearly all actives have a fitted effect of over 50% in size
BAZ2B block: BAZ2B (human) inhibition | Q9UIF8 | AlphaScreen BAZ2B-H3K14Ac peptide displacement | Potency, µM (series often up to 114 µM), for the others: top-dose activity change, negative = inhibition, hits mostly inhibitors | 4.4% of 360,000 active | AID 504333; also: % is scaled to controls: 0 for no effect and ±100 for the full control effect; nearly all actives have a fitted effect of over 60% in size
Target sequence (Q9UIF8 whole entry, looked up): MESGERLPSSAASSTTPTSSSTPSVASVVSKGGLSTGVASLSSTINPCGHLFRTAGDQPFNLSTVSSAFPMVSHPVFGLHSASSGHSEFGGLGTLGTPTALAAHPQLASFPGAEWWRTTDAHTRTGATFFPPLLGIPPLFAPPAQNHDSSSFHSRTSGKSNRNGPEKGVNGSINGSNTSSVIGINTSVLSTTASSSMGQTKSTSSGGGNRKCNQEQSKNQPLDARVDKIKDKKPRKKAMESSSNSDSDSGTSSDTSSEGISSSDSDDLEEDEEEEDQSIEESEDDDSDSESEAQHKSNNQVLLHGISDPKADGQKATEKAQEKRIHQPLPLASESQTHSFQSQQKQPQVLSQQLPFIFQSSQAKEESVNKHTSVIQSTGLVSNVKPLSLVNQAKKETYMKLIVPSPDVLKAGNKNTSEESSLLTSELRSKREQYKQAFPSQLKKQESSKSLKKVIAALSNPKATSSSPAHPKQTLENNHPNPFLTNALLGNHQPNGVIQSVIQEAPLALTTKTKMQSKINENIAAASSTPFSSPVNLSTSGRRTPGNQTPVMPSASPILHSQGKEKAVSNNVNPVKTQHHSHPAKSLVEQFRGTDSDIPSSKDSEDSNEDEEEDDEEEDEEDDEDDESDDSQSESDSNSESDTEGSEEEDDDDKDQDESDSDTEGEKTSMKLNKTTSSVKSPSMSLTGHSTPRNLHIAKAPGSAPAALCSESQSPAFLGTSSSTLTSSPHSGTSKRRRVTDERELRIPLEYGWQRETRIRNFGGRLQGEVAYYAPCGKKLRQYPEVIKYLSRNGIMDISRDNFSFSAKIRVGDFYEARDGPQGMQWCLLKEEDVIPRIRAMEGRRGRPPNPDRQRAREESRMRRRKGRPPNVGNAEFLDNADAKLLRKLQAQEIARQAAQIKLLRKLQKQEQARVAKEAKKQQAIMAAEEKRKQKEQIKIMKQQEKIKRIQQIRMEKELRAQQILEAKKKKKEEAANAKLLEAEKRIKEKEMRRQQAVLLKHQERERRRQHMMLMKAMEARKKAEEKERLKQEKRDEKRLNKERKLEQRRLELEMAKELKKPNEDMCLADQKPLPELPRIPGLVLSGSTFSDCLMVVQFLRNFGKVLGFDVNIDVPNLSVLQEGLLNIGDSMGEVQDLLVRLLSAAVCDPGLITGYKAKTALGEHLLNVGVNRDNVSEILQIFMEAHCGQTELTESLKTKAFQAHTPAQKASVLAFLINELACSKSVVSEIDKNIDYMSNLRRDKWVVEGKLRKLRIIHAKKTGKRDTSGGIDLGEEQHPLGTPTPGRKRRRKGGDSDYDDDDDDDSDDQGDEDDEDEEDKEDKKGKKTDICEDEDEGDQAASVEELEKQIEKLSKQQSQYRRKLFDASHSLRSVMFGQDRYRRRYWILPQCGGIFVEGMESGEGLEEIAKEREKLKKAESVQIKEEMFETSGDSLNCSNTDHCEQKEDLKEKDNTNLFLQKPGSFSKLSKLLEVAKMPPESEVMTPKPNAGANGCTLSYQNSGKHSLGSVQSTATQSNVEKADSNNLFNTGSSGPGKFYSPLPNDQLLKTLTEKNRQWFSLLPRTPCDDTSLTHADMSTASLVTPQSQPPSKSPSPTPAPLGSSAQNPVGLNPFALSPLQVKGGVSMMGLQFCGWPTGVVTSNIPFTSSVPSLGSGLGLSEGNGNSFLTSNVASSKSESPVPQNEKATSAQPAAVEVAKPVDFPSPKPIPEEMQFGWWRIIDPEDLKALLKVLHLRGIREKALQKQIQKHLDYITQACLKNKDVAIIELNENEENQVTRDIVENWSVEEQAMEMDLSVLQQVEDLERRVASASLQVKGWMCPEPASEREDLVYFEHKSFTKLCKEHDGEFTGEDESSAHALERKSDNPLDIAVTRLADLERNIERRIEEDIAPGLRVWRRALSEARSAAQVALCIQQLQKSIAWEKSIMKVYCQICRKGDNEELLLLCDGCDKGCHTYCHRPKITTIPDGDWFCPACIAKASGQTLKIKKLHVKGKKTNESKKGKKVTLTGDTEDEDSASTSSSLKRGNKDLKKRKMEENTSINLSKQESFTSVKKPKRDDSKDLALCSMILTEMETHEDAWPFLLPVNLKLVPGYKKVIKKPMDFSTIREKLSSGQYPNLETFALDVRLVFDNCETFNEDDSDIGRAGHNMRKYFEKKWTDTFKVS
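Compounds, titrated to a top concentration of 110 uM, were incubated 30 min at room temperature with preformed BAZ2B/acetyl-K14 H3 peptide complex (50 nM each). Proximity signal was measured by AlphaScreen after 20 min with beads.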
G9a block: inhibitors of human histone lysine methyltransferase G9a; Q96KQ7; G9a H3K9 monomethylation, AlphaScreen, 2 h; Potency, µM (titrated, usually from 102 µM), inactives show at the highest dose activity, negative = inhibition, most hits filed as inhibitors; 8.8% of 350,000 active; AID 504332; also: % is scaled to controls: 0 for no effect and ±100 for the full control effect; nearly all actives have a fitted effect of over 75% in size
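Readings reflect AlphaScreen signal from monomethyl-H3K9 antibody detection. HMT at 20 nM; substrate b-H3K9 500 nM; cofactor SAM 20 uM; 2 h RT reaction; compounds tested as titrations in qHTS with 15 min preincubation.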
HP1b chromo inh: inhibitors of HP1-beta chromodomain binding to methylated histone tails; P83916; AlphaScreen HP1-beta / biotin-H3K9me3 peptide binding; Potency, µM (series often up to 114 µM), for the others: top-dose activity change, negative = inhibition, most hits filed as inhibitors; 0.56% of 390,000 active; also: nearly all actives have a fitted effect of over 70% in size
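Compound inhibition of the preformed complex between 50 nM HP1-beta and 50 nM biotinylated H3K9me3 peptide was read by AlphaScreen. Buffer was PBS pH 7.4 with 0.01% Tween-20. Incubations ran 30 min at room temperature, with 10 ug/mL donor/acceptor beads.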
Sfp inh: blocks B. subtilis Sfp PPTase activity; Biochemical Sfp PPTase activity, qHTS; Potency, µM, without a hit: largest response in the series, negative = inhibition, actives largely listed as inhibitors; 3.5% of 310,000 active; AID 1490;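 also: the enzyme is Sfp with the accession as filed and its product quenches rhodamine fluorescence; 0% = enzyme reaction without inhibitor and -100% = no enzyme wells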
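With Hepes-Na pH 7.6 buffer containing 10 mM MgCl2, Sfp (15 nM) modified BHQ-2-YbbR (12.5 uM) using rhodamine-CoA (5 uM). Two reads 30 minutes apart at 525/598 nm yielded each well's rate.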
Starred values were filed as active, the others as inactive; ? = inconclusive; . = no result given; [ ] = another dose, or the depositor's remark. Calls follow the shape of the dose curve; as a rule, active = well fitted curve in the direction sought with a large enough effect; inconclusive = small, poorly fitted or top-dose-only effect, or another doubt; inactive = no such curve, though single readings can be large; an effect the other way counts as inactive or inconclusive. Potency is read from the fitted curve at half-maximal effect.

SMILES	JMJD2A Tudor	BAZ2B block	G9a block	HP1b chromo inh	Sfp inh
Cc1ccc(-c2nc3ncccn3c2NC2CCCCC2)o1	-22%[57.1 µM]	-11%	?	-8%	45µM*
CSc1ccc(CNc2ccccn2)cc1	-24%	-10%	45µM*	4%	1%
O=[N+]([O-])c1ccc(N/N=C2/CCCCC2c2ccccn2)cc1 (configuration not stated)	16µM*	?	32µM*	-11%[57 µM]	-15%
COC(=O)C1=C(C)N(c2ccc(OC)cc2)C(=O)/C1=C\c1cccs1	?	-3%	-11%[59 µM]	15%	16%
Cc1cccc2cccnc12	-12%	13%	0%[0.501 µM]	75%	.
Cc1cccc(NC(=O)c2ccc(S(=O)(=O)NCc3ccco3)cc2)n1	-8%	14%	4%[59 µM]	27%	.
CC1=CC(=O)C(C(C)=Nc2ccccc2Cl)C(=O)O1 (configuration not stated)	?	1%	50µM*	-12%	19%
COC(=O)/C(=C\Nc1ccc(Cl)cc1Cl)NC(=O)c1ccc(Cl)cc1Cl	-32%	0%	-30%[59 µM]	-1%	-4%
CCOC(=O)C1(CCc2ccccc2)CCN(C(=O)Cc2nonc2C)CC1	2%	-11%	16%	43%	6%
O=C(Cc1ccc(Br)cc1)N1CCOCC1	-9%	-8%	79µM*	23%	20%
Cc1cc(C(=O)COC(=O)c2ccncc2)c(C)n1CCc1ccc(F)cc1	?	?	?	-6%	-4%
O=c1ccc(-c2ccc(S(=O)(=O)Nc3cccc([N+](=O)[O-])c3)s2)n[nH]1	-11%	-31%	71µM*	41%	3%
COc1ccccc1/C=C/C=N/n1c(-c2cc(C)[nH]n2)n[nH]c1=S	7.9µM*	?	1.6µM*	-30%	-21%
CCn1c(C)cc2c(c1=O)C(c1ccncc1)C(C#N)=C(N)O2 (configuration not stated)	2%	6%	40µM*	33%	3%
COc1cccc(NC(=O)CSc2nnc(NC(=O)C3CC3)s2)c1	-12%	1%	?	10%[57 µM]	11%
COC(=O)n1ccc(C(=O)Nc2ccccc2F)n1	-18%	5%	-40%	2%	13%
CCC(=O)NC(=S)NNC(=O)c1ccc(NC(=O)c2ccccc2)cc1	?	-23%	7.1µM*	32%	-24%
Cc1ccc(-c2csc(N(CCO)CCCn3c(C(F)(F)F)nc4cc(C(F)(F)F)ccc43)n2)cc1	-35%	?	25µM*	4%	-4%
O=C(O)c1ccc(C=NN2CCCCCC2)cc1	-17%	.	.	20%	.
CCOC(=O)NCCOc1ccc(Oc2ccccc2)cc1	.	.	.	.	-4%
Cc1cccc(OCC(=O)NCC(=O)N=Nc2c(O)[nH]c3ccc([N+](=O)[O-])cc23)c1	-23%	?	?	18%	-16%
Cc1cc(C)n2nc(SCc3nnc(-c4ccc(F)cc4)o3)nc2n1	.	-18%	32µM*	.	-16%
O=C(CCS(=O)(=O)c1ccc(Cl)cc1)Nc1nnc(-c2ccco2)o1	?	?	-37%	37%	.
COc1cc(C(=O)c2nccc3cc(OC)c(OC)cc23)c([N+](=O)[O-])cc1OC	?	?	45µM*	7%	11%
Cc1cc[n+](-c2nc3ccccc3nc2C(=C=[N-])C#N)cc1	-12%	-6%	50µM*	20%	-29%
SMILES	JMJD2A Tudor	BAZ2B block	G9a block	HP1b chromo inh	Sfp inh
COc1cccc(C2CCCN2Cc2nc(-c3cnccn3)no2)c1 (configuration not stated)	-24%	-2%	.	22%	-4%
Cc1ccc(NC(=O)CSc2nc3ccccc3c3nc4ccccc4n23)cc1	-25%	1%	-13%[2.33 µM]	35%	-25%
Cc1ccc(S(=O)(=O)N2CCOCC2)cc1NC(=O)C(c1ccc(Cl)cc1)C(C)C (configuration not stated)	-16%	7%	8%[0.501 µM]	7%	.
CCc1c(C)sc(NC(=S)N2CCN(C(=O)C3CCCO3)CC2)c1C(=O)OC (configuration not stated)	?	?	50µM*	?	-24%
CN1CCN(NC(=S)Nc2ccc(OC(F)F)cc2)CC1	?	.	-4%	32%	56µM*
COc1ccc2c(c1)Cc1sc(NC(C)=O)nc1-2	-25%	-31%	-27%[12.7 µM]	16%	20µM*
Cc1ccc(NC(=S)N2CCC(NC(=O)c3ccc(C)cc3)CC2)cc1	-18%	-1%	79µM*	-5%	9%
C/C=C/C(=O)Nc1cccc(C2=NOC3(C2)C[C@@H](C(N)=O)N(C(=O)c2cc([N+](=O)[O-])cc([N+](=O)[O-])c2)C3)c1 (some centres not stated)	-31%	-11%	-7%[12.7 µM]	22%	?
COc1ccc(Cc2nnc(NS(=O)(=O)c3ccccc3)s2)cc1	-9%	0%	-38%	3%	-2%
CC1Cc2cc(/C(O)=C3/C(=O)C(=O)N(CCN4CCOCC4)C3c3cccc(Cl)c3)ccc2O1 (configuration not stated)	-24%	-30%	0%[12.7 µM]	12%	7%
CNC(=O)c1csc(-c2ccc(C)cc2)n1	7%	0%	19%[59 µM]	21%	14%
N#C/C(=C\c1ccc(N2CCCC2)c([N+](=O)[O-])c1)c1nc2ccccc2[nH]1	-1%	?	.	16%	-36%
COc1ccc(COc2ccsc2C(=O)Nc2ccc(Cl)c(Cl)c2)cc1	-28%	-5%	-7%	18%	56µM*

Screens: PubChem, National Center for Advancing Translational Sciences (NCATS)
